In PubChem BioAssay (NCI) one finds growth data, which are given here for 14 molecules.

Each structure is given as a SMILES string. About 83,000 compounds went through this panel and 20% of them were active in at least one assay; those are over-represented in the sample as a whole.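 For each line, cells grew in 96-well plates with the test compound present at a single concentration for 48 hours.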 Unmarked numbers belong to inactive results. Calls of active or inactive are those of the source. Rule for the calls: active = growth percent below 10; inactive = the rest.

What all share (experiment): NCI-60 one-dose screen, 48 h (100 = growth as untreated, 0 = no growth, -100 = all killed)
Common to all, as to conditions: 10 µM

Experiment [1] deals with NCI-H226 lung.
For experiment [2], the system named is NCI-H322M lung.
Experiment [3] deals with HOP-62 NSCLC.
Experiment [4] concerns NCI-H460 lung.
Experiment [5] deals with HOP-92 NSCLC.
Experiment [6] has as its system NCI-H522 lung.
The test system of experiment [7] is A549/ATCC NSCLC.
Experiment [8] relates to 786-0 renal.
Experiment [9] concerns COLO 205 colon.

For the molecule `COc1ccc(/C(C)=N/N=C2C(=O)N(C)c3ccc(Br)cc32)cc1S(N)(=O)=O`, the growth in [1] was 43.6%; in experiment [2], 80.8%; in experiment [3], 36.2%; in experiment [4], 74.8%; in experiment [5], 28.1%; in experiment [6] it was 45.5%. Further, the figures for the growth in [7], in experiment [8] and in [9] were 86.1%, 71.4% and 102%, respectively.
With `CC1(C)CC[C@]2(C(=O)O)CC[C@]3(C)C(=CC[C@@H]4[C@@]5(C)C/C(=C/c6ccncc6)[C@H](O)C(C)(C)[C@@H]5CC[C@]43C)[C@@H]2C1`, the growth in experiment [2] is 34%; in experiment [3], 42.1%; in experiment [4], 34%; in experiment [5] it was 4.52% (active); in experiment [6], 42.1%; in experiment [7] it was 19.9%. Moreover, the figures for the growth in [8] and in experiment [9] were 48.4% and 37.2%, respectively.
Consider `CCCCCCCCCCCCCCCCCCCC(=O)NCCc1c[nH]c2ccc(O)cc12`, for which the growth was 87.6% in [1]; 114% in experiment [2]; 144% in experiment [3]; 101% in [4]; 148% in experiment [5]; -13.2% (active) in experiment [6]. The growth in experiment [7] is 90.8%; in experiment [8], 100%; in [9] it was 147%.
`COc1cc2c3c(n(CCCN4CCOCC4)c(=O)c2cc1OC)-c1nc2c(cc1C3=O)OCO2`: the growth in [1] is 6.34% (active); in [2], 41%; in experiment [3] it was -12.4% (active); in [4], -15.4% (active); in experiment [5], -2.4% (active); in experiment [6] it was 39.9%. Moreover, the growth in experiment [7] is 19%; in experiment [8], -6.02% (active); in experiment [9], 13%.
Consider `O=C(c1ccc(Cl)cc1)C1[C@H](c2ccc(Br)cc2)[C@@H](c2ccccc2)NC12C(=O)Nc1ccc(Cl)cc12` (some centres not stated), for which the growth was -85.6% (active) in [1]; -28.6% (active) in [2]; -73.4% (active) in experiment [3]; -63% (active) in experiment [4]; -69.2% (active) in experiment [5]; -79.5% (active) in experiment [6]. For the same molecule, the growth in experiment [7] is -44% (active); in experiment [8], -68% (active); in [9], -87.7% (active).
Consider `Cc1ccc(NCC(=O)Nn2c(COc3ccccc3)nc3ccccc3c2=O)cc1`, for which the growth in experiment [1] was 66.3%; in experiment [2] it was 85.9%; in experiment [3], 27.4%; in [4], 81.4%; in [5] it was 58.1%; in [6] it was 71.7%. Besides, the growth in [7] was 77.9%; in [8] it was 66.4%; in [9] it was 85%.
Turning to `O=C(Nc1ccccc1)Nc1nc2ccccc2s1`, the growth in [1] is 72.1%; in experiment [2], 84.4%; in experiment [3], 77.2%; in experiment [4], 95.3%; in experiment [5], 77.8%; in [6], 72.3%. In addition, the growth in [7] was 89.5%; in experiment [8], 102%; in experiment [9], 50.8%.
Take `CCCn1c(=O)c2[nH]c(-c3ccc(OCc4nc5ccc(C)cc5[nH]4)cc3)nc2n(CCC)c1=O`: the growth was -55% (active) in experiment [1]; 40.3% in experiment [2]; -17.3% (active) in [3]; 13% in [4]; -43.2% (active) in [5]; 36.7% in experiment [6]. For the same molecule, the growth in [7] is 62.7%; in [8], -75.2% (active); in [9], 91.3%.
Regarding `O=c1[nH][nH]c(Nc2ccccc2)c1N=Nc1ccc(F)cc1`, the growth is 84.4% in [1]; 83.5% in experiment [2]; 119% in experiment [3]; 101% in [4]; 71.2% in experiment [5]; 75.1% in experiment [6]. Besides, the growth in experiment [7] was 84.8%; in experiment [8] it was 91.3%; in experiment [9], 107%.
`N#Cc1ccc(-c2nn(-c3ccc(C(=O)O)cc3)cc2CNc2ccc(Cl)cc2)cc1`: the growth in experiment [1] was 85%; in experiment [2] it was 88.8%; in experiment [3], 81.3%; in experiment [4] it was 93.1%; in experiment [5], 133%; in [6] it was 81.3%. Also, the growth in [7] is 84.6%; in [8], 87.2%; in [9] it was 142%.
As for `CC(=C(c1ccc(OCCN2CCCCC2)cc1)c1ccc(OCCN2CCCCC2)cc1)c1ccccc1`, the growth is 82.4% in experiment [1]; 60.9% in experiment [2]; 41.6% in experiment [4]; 8.69% (active) in experiment [5]; 64.8% in experiment [6]; 33.3% in [7]. For the same molecule, the growth is -35.8% (active) in [8] and -83.9% (active) in experiment [9].
Turning to `Brc1ccc(/C=C/c2n(Cc3ccc4ccccc4c3)c3ccccc3[n+]2Cc2ccc3ccccc3c2)cc1`, the growth in [1] was -85% (active); in experiment [2] it was 7.28% (active); in [3] it was -74.3% (active); in experiment [4] it was -66.2% (active); in [5], -89.5% (active); in [6], -84.2% (active). For the same molecule, the figures for the growth in experiment [7], in [8] and in experiment [9] were 10.4%, -95.5% (active) and -69.3% (active), respectively.
For `C=C1CCC2C3(C)COC(c4ccccc4F)OC3CCC2(C)C1C/C=C1/C(=O)OCC1O` (configuration not stated), the growth in experiment [1] was -25.6% (active); in experiment [2], 14.5%; in [3], -41.7% (active); in experiment [4], -14.6% (active); in experiment [5] it was -37.5% (active); in experiment [6], -72.5% (active). Also, the growth is -5.16% (active) in experiment [7], -86.8% (active) in experiment [8] and -56.3% (active) in experiment [9].
For the molecule `COc1ccc(CN2[C@@H](C(=O)NCc3ccc(C(=O)NO)cc3)Cc3c([nH]c4ccccc34)[C@@H]2C2CC2)cc1`, the growth is 24% in experiment [3]; 13.7% in [4]; -3.87% (active) in [5]; -17% (active) in experiment [6]; 40.3% in experiment [7]; 28.4% in experiment [8]. The growth in [9] was -40.3% (active).
